RGS4 inhibitor: inhibitors of human regulator of G protein signaling 4. P49798. Transcreener GDP fluorescence polarization, RGS4-accelerated GTP hydrolysis. Potency, µM (titrated, usually from 114 µM), for the others: at the top dose activity change, negative = inhibition, most hits filed as inhibitors. 390,000 compounds, 0.039% hits. AID 504845; active means well fitted inhibition curve with a large enough effect; inconclusive means small, poorly fitted or top-dose-only effect; inactive means no such curve, though single readings can be large or run the other way; further: potency means the concentration at half of the fitted maximal effect; on the % scale 0 is the no-effect control and ±100 the full control effect; nearly all actives have a fitted effect of over 75% in size
Target sequence (P49798 whole entry, looked up): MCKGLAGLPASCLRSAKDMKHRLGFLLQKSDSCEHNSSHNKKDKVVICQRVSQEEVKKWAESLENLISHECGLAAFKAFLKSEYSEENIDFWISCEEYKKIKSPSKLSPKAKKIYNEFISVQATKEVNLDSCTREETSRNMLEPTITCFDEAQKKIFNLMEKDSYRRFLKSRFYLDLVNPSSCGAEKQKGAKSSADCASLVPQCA
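MLSMR compounds (23 nl, pin-transferred) preincubated 10 min at room temperature with a 500nM (2x) first reagent, then RGS4 at 900nM (2x) plus Transcreener GDP mix added; fluorescence polarization (620/688 nm) read before and after 90 min at 30 °C.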
LDHA inh: LDHA (human) enzyme inhibition. purified LDHA, NADH/diaphorase-resazurin fluorescence; hits give low values. activity change, % (values are at about 110 or 230 µM). 480,000 compounds, 0.15% hits; in the data active means activity change below about -30%; inconclusive means mostly about -25% to -30%;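 further: plate controls were DMSO wells for no effect and wells without enzyme for full effect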
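Human LDH5 at 2 nM final in Tris HCl pH 7.4 with 0.06 mM NADH and 0.2 mM pyruvate, reacted 5 minutes at room temperature. Remaining NADH coupled via diaphorase/resazurin; resorufin fluorescence read at 0 and 20 minutes, normalized to enzyme-free and DMSO wells.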
DRD3 agonist: agonists of human D3 dopamine receptor; P35462; D3R DiscoveRx beta-arrestin cells, luminescence, 90 min; max activation, %; 410,000 compounds, 0.58% hits; in the data active means max activation above about 30%; further: 0% is about no effect
Target sequence (P35462 whole entry, looked up): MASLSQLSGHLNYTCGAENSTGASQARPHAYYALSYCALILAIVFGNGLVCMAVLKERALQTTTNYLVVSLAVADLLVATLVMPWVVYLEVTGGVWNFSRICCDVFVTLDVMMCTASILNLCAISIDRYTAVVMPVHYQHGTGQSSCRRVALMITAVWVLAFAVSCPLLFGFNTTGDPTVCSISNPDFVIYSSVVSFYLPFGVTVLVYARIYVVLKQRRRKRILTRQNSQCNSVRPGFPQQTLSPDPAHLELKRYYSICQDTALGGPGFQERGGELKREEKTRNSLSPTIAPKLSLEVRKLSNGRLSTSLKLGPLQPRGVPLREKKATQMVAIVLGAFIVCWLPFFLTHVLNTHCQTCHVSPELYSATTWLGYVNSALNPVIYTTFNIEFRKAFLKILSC
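Cells at 1500/well, incubated overnight, then treated with pinned compounds (dopamine as control) for 90 min at 37 degrees C. DiscoveRx reagent added for 30 - 60 minutes at room temperature; luminescence read.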
Akt phos inh: inhibitors of Akt phosphorylation; Neuro2A IGF-stimulated pAkt S473 HTRF, 20 min; hits give low values; activity change, % for hits at 50 µM; 360,000 compounds, 0.32% hits; AID 651550; in the data active means activity change below about -80%; inconclusive means mostly about -51% to -80%; further: on the % scale 0 is the no-effect control and ±100 the full control effect
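Neuro2A cells (4,500/well, DMEM with 0.5% FBS) were treated with compound at a single 50 µM final concentration, stimulated with 6 nM IGF for 20 min at 37 °C, and lysed. Phospho-Akt Ser473 was read by HTRF as 665/615 ratio ×10^4.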
DRD3 antagonist: antagonists of human D3 dopamine receptor; max response, negative = inhibition, %; D3R cells, DiscoveRx beta-arrestin luminescence, antagonist mode; hits give low values; P35462; 360,000 compounds, 2.5% hits; AID 652054; in the data active means max response below about -50%; inconclusive means no clear call, values can overlap the other calls; further: on the % scale 0 is the no-effect control and ±100 the full control effect
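Cells plated overnight at 1500 cells/well, then exposed to library compounds with dopamine controls for 90 minutes at 37 degrees C. DiscoveRx reagent added for 30–60 minutes at room temperature; luminescence read, quantitative HTS format.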
PI4K2A inh: inhibitors of human PI4K2A; Q9BTU6; purified PI4K2A, ADP-Glo luminescence, 1 h; hits give low values; activity change, negative = inhibition, % at 76.9 µM; 420,000 compounds, 0.13% hits; in the data active means activity change below about -50%; inconclusive means mostly about -30% to -49%;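 further: -100% = wells without enzyme as full effect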
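Compounds are screened against recombinant PI4K2A using PI as substrate and ATP, the latter dispensed at 300 microM. Reactions run one hour at ambient temperature before ADP-Glo detection; full inhibition defined by wells lacking enzyme.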
Active calls of the source: *; i = inactive; u = inconclusive; x = no result shown; ! = not confirmed by another sample; [ ] = dose if it differs, or a comment. Shown are actives, neighbours in structure and some others; about 2.8% of the full set was active somewhere.

SMILES	RGS4 inhibitor	LDHA inh	DRD3 agonist	Akt phos inh	DRD3 antagonist	PI4K2A inh
COc1ccccc1CN1CCN(C(CC(C)C)c2nnnn2Cc2cccs2)CC1 (centres undefined)	-31.9%	2.4	-15.8	i	-62.8*	-2.2
O=C(C1CCCN(Cc2ccccc2F)C1)N1CCc2ccccc2C1 (centres undefined)	18.3%	-18.2	-27.0	i	-51.7*	2.0
CC1(C(=O)Nc2ccc3c(c2)OCCO3)CSCC(=O)N1C1CCN(Cc2ccccc2)CC1 (centres undefined)	x	3.0	-16.8	i	-61.5*	-2.0
COc1ccccc1OCCCN1CCC(C(O)(c2ccccc2)c2ccccc2)CC1	x	0.5	-16.2	i	-84.5*	4.0
Cc1cccnc1C(NC(=O)C1CCN(CCCOc2ccc(F)cc2)CC1)c1ccccc1 (centres undefined)	x	-8.3	-25.5	i	-83.9*	-0.2
OC(COCc1cccs1)CN1CCN(c2cccc(C(F)(F)F)c2)CC1 (centres undefined)	-19.5%	-0.1	-5.4	i	-54.8*	2.4
COC(=O)COc1ccc2c(=O)c(-c3ccccc3)c(C(F)(F)F)oc2c1	x	9.9	x	x	x	x
Cc1ccc(C(=O)c2coc3ccc(OCC(=O)O)cc23)cc1	-5.3%	-3.5	-5.1	i	-61.0*	-1.1
CC(=O)NCCC(=O)N(C)CC(=O)Nc1ccccc1C(F)(F)F	x	9.3	x	x	x	x
O=C(Nc1ccccc1)c1cn2ccccc2n1	-11.2%[56.9 µM]	-2.9	7.0	i	-14.4	-24.1
COc1ccc(C(=O)O/N=C(/c2ccccc2)c2ccncc2)cc1	25.0%[56.9 µM]	-15.1	2.6	i	-2.0	-3.6
O=C(CSCc1ccc(F)cc1)N1CCN(c2ccc(Cl)cc2)CC1	2.3%	-3.9	80.3*	x	x	9.4
COc1ccc(C[C@H]2CN3C(=NC[C@@H]3C(C)C)N2C[C@H](C)NC(=O)c2ccc(C)c(Br)c2)cc1	u	-2.2	-59.7	i	-75.6*	-2.3
CC(C)(Sc1ccc(CCN(CCCCC2CCCCC2)C(=O)NC2CCCCC2)cc1)C(=O)O	26.7µM*!	2.2	-31.2	i	-2.1	0.7
CCc1ccc(-c2cc3c(=O)n(CC(=O)NCCCN4CCC(Cc5ccccc5)CC4)nc(C)n3n2)cc1	-13.7%	0.2	-14.8	i	-15.1	-0.4
CCOc1ccc(NC(=O)CN2CCN(C(=O)c3ccco3)CC2)cc1S(=O)(=O)N1CCCC1	-28.9%	0.9	39.7*	i	-9.3	2.1
Cc1cc(C)c(OCCCCNCc2ccccc2)c(Cl)c1	1.1%	-20.2	-59.1	i	-76.2*	8.4
CC(C)Sc1nc2c(c(=O)[nH]c(=O)n2C)n1Cc1ccc(Cl)cc1	-28.1%	-1.2	18.3	i	-18.4	8.3
CCc1nc2ccc(C(=O)NCCCN3CCCC3=O)cn2c1N(CC)C(C)=O	x	1.5	-4.7	i	-55.9*	-0.4
O=C(NC1CCN(CCc2c[nH]c3ccccc23)CC1)c1ccccc1	8.9%	0.4	-20.4	i	-102.5*	-3.3
COc1ccc(NC(C)=[N+](C)CCNS(=O)(=O)c2ccc(Cl)cc2)cc1Cl	-20.4%	-13.8	11.4	i	6.3	-3.1
CC1(C)Cc2c(C#N)c(N3CCN(C(=O)c4ccco4)CC3)nc(Cc3ccccc3)c2CO1	-45.1%	-7.5	30.3*	i	0.1	2.7
Cc1ccc(-c2nn(CC(=O)NC3CC3)c(=O)c3ccccc23)cc1	x	0.6	x	x	x	x
O=C1NC(c2ccccc2)C(C(=O)c2cccs2)=C1O (centres undefined)	44.2%	-0.5	-10.5	i	-58.4*	-4.4
COc1ccc(/C=C2\CCCC3C2=NN(C(=O)c2scnc2C)C3c2ccc(OC)c(OC)c2)cc1OC (centres undefined)	-0.1%	-2.3	71.6*	i	4.5	-1.3
SMILES	RGS4 inhibitor	LDHA inh	DRD3 agonist	Akt phos inh	DRD3 antagonist	PI4K2A inh
CC(=O)c1ccc(NC(=O)C(C)Nc2ccc(Cl)cc2)cc1 (centres undefined)	-11.1%	-16.1	-12.3	i	-55.8*	-7.9
Cc1ccc(S(=O)(=O)N2CC3(C)CN(S(=O)(=O)c4ccc(C)cc4)CC(C)(C2)C3)cc1	-4.4%	-2.7	31.0*	i	19.4	5.4
COc1ccc(OCCN2CCC(C(=O)NC(c3ccc(F)cc3)c3ncccc3C)CC2)cc1 (centres undefined)	x	-5.6	-13.8	i	-85.3*	2.8
COc1cc(NC(=O)CN2CCN(c3ccccc3F)CC2)cc(OC)c1	7.3%[11.4 µM]	-3.5	-8.2	i	u	-5.8
CCN1CCc2nc(N)oc2CC1	-21.3%[56.9 µM]	-4.4	41.2*!	i	-15.9	-9.0
O=C(Nc1ccc(-c2nc3ccccc3o2)cc1)C1CCCO1 (centres undefined)	-17.0%	-0.3	10.7	x	14.8	u
Cc1ccccc1NC(=O)CCN1CCCC1	12.9%	-4.1	-7.2	i	-9.2	-7.3
CC(C)Nc1nc(NCCN2CCCC2)c2sc(-c3ccccc3)cc2n1	x	-0.3	-10.5	i	-64.9*	-0.4
COc1ccc(S(=O)(=O)NCCc2ccccc2)cc1-c1nc(C(C)C)no1	x	8.5	x	x	x	x
Cc1[nH]c(C)c(S(=O)(=O)Nc2cccc(Cl)c2C)c1C(=O)N1CCCC1	8.5%	0.2	-2.9	i	-65.1*	3.9
COc1ccc(C(c2nnnn2Cc2cccs2)N2CCN(c3ccccc3F)CC2)cc1OC (centres undefined)	-10.7%	0.6	-0.3	i	-81.5*	-10.7
CC(C)(C)OC(=O)NCCCC[C@@H](C(=O)NCCCCCCCCCCC(=O)N1CCN(C(=O)OC(C)(C)C)CC1)n1cc(CCO)nn1	-8.3%	-4.8	37.7*	i	29.5	-1.9
Cc1cc(C)c(OC(=O)c2cnc(C)cn2)c(C)c1	x	3.9	x	x	x	x
CN1CCc2c(sc3c2C(=O)NC(c2ccco2)N3)C1 (centres undefined)	12.0%	9.2	-24.8	i	17.4	-12.1
Cc1nnc(SCC(=O)N2CCCCCC2)n(N)c1=O	26.6%	-3.2	-3.4	i	4.2	3.4
CCCN1CCC(NC(=O)Cc2c[nH]c3ccccc23)CC1	x	-8.2	x	x	x	x
c1ccc2cc(C3=NCCN3)ncc2c1	i	x	x	x	x	x
COc1cccc(-c2cc(C(=O)NC(C)(C)C)c3ccccc3n2)c1	x	-0.3	x	x	x	x
O=C(Oc1ccc2c(=O)c(-c3ccc(Br)cc3)coc2c1)c1ccco1	x	8.2	x	x	x	x
O=C(COC(=O)c1ccsc1)c1ccc2c(c1)OCCCO2	x	1.7	x	x	x	x
O=C(Nc1cccc(-c2nc3ccccc3s2)c1)c1cc(-n2cnnc2)ccc1Cl	-33.5%	-4.1	0.6	i	49.2	2.1
COc1ccccc1N1CCN(CC(=O)c2c(C)[nH]c3ccccc23)CC1	-4.2%	4.0	-21.3	i	u	3.9
CN1CCc2cccc3c2[C@H]1Cc1ccc(O)c(O)c1-3	u	18.5	76.0*!	i	-20.2	-2.5
COCCN(C(=O)CCc1ccsc1)C1CC1	x	3.9	x	x	x	x
COc1ccc(OCC(=O)Nc2cc(-c3ccccc3)no2)cc1	x	4.1	x	x	x	x

Compound activity deposited in PubChem by National Center for Advancing Translational Sciences (NCATS).
